# From the antibiotic and cytotoxicity screens of Wong et al. (2023)
# About 3,300 (8.5%) of roughly 39,000 compounds were called active. What follows is part of a selection rich in actives, with near analogues and random picks from the rest.
# Tested on: HepG2
# Experiment: cytotoxicity call (relative viability < 0.9)
# Conditions: 10 µM
row,SMILES,cytotoxicity call
1,C=CCC[C@@H](Cc1ccc(F)cc1)C(=O)OC[C@H](Cc1c[nH]c2ccccc12)NC(=O)[C@@H](CC=C)CC(=O)N(CCO)Cc1ccccc1,inactive
2,C[C@@H]1CN([C@H](C)CO)C(=O)c2cccc(NC(=O)Nc3ccc(F)cc3)c2O[C@H]1CN(C)Cc1ccc(C(=O)Nc2ccccc2N)cc1,inactive
3,C[C@@H]1CCCCO[C@H](CN(C)Cc2ccccc2)[C@H](C)CN([C@@H](C)CO)C(=O)c2cc(NC(=O)C3CCCCC3)ccc2O1,inactive
4,COC(=O)CCCCCCC(=O)N/N=C/[C@H](O)[C@@H](O)[C@H](O[C@@H]1O[C@H](CO)[C@H](O)[C@H](O)[C@H]1O)[C@H](O)CO,inactive
5,CC(C)NC(=O)Nc1cccc2c1O[C@H](CN(C)Cc1ccc(Oc3ccccc3)cc1)[C@@H](C)CN([C@H](C)CO)C2=O,inactive
6,Cc1noc(C)c1S(=O)(=O)Nc1ccc2c(c1)CC(=O)N([C@@H](C)CO)C[C@@H](C)[C@@H](CN(C)Cc1ccc3c(c1)OCO3)O2,inactive
7,COc1ccccc1C#Cc1cnc2c(c1)C(=O)N([C@@H](C)CO)C[C@@H](C)[C@H](CN(C)S(=O)(=O)c1cn(C)cn1)O2,active
8,Cc1ccc(S(=O)(=O)Nc2cccc3c2O[C@H](CN(C)Cc2ccc(C(F)(F)F)cc2)[C@@H](C)CN([C@@H](C)CO)C3=O)cc1,inactive
9,NCc1cc(-c2ccccc2Cl)on1,inactive
10,C[C@H]1[C@H]([Si](C)(C)F)[C@@H](CCO)O[C@]12C(=O)N(Cc1cccc(N(C=O)c3ccccc3)c1)c1ccccc12,inactive
11,CC(C)NC(=O)Nc1cccc2c1O[C@@H](CN(C)Cc1ccc(Oc3ccccc3)cc1)[C@@H](C)CN([C@H](C)CO)C2=O,inactive
12,C[C@@H]1CCCCO[C@H](CN(C)Cc2ccc(C(=O)O)cc2)[C@H](C)CN([C@H](C)CO)C(=O)c2cc(NS(=O)(=O)c3cccs3)ccc2O1,inactive
13,C[C@@H]1CCCCO[C@H](CN(C)Cc2ccc(C(F)(F)F)cc2)[C@@H](C)CN([C@@H](C)CO)C(=O)c2cc(NC(=O)Nc3ccc(F)cc3)ccc2O1,active
14,CC(=O)OC[C@@H](OC(C)=O)[C@H](OC(C)=O)[C@H](OC(C)=O)[C@H](OC(C)=O)[C@@H](COC(C)=O)OC(C)=O,inactive
15,C[C@H](CO)N1C[C@H](C)[C@@H](CN(C)C(=O)Nc2ccc(C(F)(F)F)cc2)Oc2ccc(NC(=O)Nc3ccc(F)cc3)cc2CC1=O,active
16,C[C@H]1CN([C@@H](C)CO)S(=O)(=O)c2ccc(-c3cncnc3)cc2O[C@H]1CN(C)C(=O)c1cccc(F)c1,inactive
17,O=C(Nc1ccn([C@H]2O[C@H](CO)[C@@H](O)[C@@H]2O)c(=O)n1)c1ccccc1,inactive
18,C[C@@H]1CCCCO[C@@H](CN(C)Cc2ccc(C(=O)O)cc2)[C@H](C)CN([C@H](C)CO)C(=O)c2cc(NC(=O)Cc3ccccc3)ccc2O1,inactive
19,C[C@H](CO)N1C[C@H](C)[C@H](CN(C)Cc2ccc(-c3ccccc3)cc2)Oc2c(NS(=O)(=O)c3ccc(Cl)cc3)cccc2C1=O,inactive
20,C[C@@H]1CN([C@H](C)CO)C(=O)c2cc(NC(=O)Nc3ccc4c(c3)OCO4)ccc2O[C@@H]1CN(C)Cc1ccc(Cl)c(Cl)c1,inactive
21,Cn1c(O)cc(=O)n(C)c1=O,inactive
22,COc1ccccc1C#Cc1cnc2c(c1)C(=O)N([C@@H](C)CO)C[C@@H](C)[C@@H](CN(C)S(=O)(=O)c1cn(C)cn1)O2,inactive
23,COCC#Cc1ccc2c(c1)O[C@H](CN(C)S(=O)(=O)c1cccc(OC)c1)[C@@H](C)CN([C@@H](C)CO)S2(=O)=O,inactive
24,C[C@H](CO)N1C[C@H](C)[C@@H](CN(C)Cc2ccc(C(F)(F)F)cc2)Oc2ccc(NC(=O)Nc3ccc(F)cc3)cc2CC1=O,active
25,COCC#Cc1cnc2c(c1)C(=O)N([C@H](C)CO)C[C@@H](C)[C@H](CN(C)C(C)=O)O2,inactive
26,CC1CCC2(OC1)OC1CC3C4CCC5CC(O)CCC5(C)C4CC(=O)C3(C)C1C2C (configuration not stated),inactive

row,SMILES,cytotoxicity call
1,CN1CCC(=C2c3ccccc3CCc3sccc32)CC1.O=C(O)CC(O)C(=O)O,inactive
2,C[C@H]1CCCCO[C@@H](CN(C)S(=O)(=O)c2ccc(Cl)cc2)[C@@H](C)CN([C@@H](C)CO)C(=O)c2cc(NS(=O)(=O)c3ccccc3)ccc2O1,inactive
3,C[C@@H]1CN([C@H](C)CO)C(=O)c2cc(NC(=O)Nc3ccc(C(F)(F)F)cc3)ccc2O[C@H]1CN(C)C(=O)NC1CCCCC1,inactive
4,C[C@@H]1CN([C@H](C)CO)C(=O)c2cc(NC(=O)Nc3ccc(F)cc3)ccc2O[C@H]1CN(C)CC1CCCCC1,inactive
5,COc1ccc(S(=O)(=O)N[C@@H](CNc2nc(C)nc(N3CCC(c4ccc5c(n4)NCCC5)CC3)c2C)C(=O)O)cc1,active
6,COc1ccc(CN(C)C[C@H]2OCCCC[C@H](C)Oc3ccc(NS(=O)(=O)c4ccc(OC)cc4)cc3C(=O)N([C@H](C)CO)C[C@@H]2C)cc1,inactive
7,C#CCOC(=O)[C@@H]1[C@@H](C(=O)O)[C@@H]2C=C[C@@H]1C2,inactive
8,CN1CCN(C(=O)CC#N)CC1,inactive
9,C[C@@H]1CCCCO[C@@H](CN(C)C(=O)c2ccccc2)[C@H](C)CN([C@H](C)CO)C(=O)c2cc(NC(=O)Nc3ccc4c(c3)OCO4)ccc2O1,inactive
10,CCOC(=O)C1=C(C)NC(C)=C(C(=O)OC)C1c1cccc(Cl)c1Cl (configuration not stated),inactive
11,C=C1CCC2C(C)(CO)C(O)CCC2(C)C1CC=C1C(=O)OCC1O (configuration not stated),active
12,COc1ccccc1O,inactive
13,Cc1noc(C)c1NC(=O)Nc1ccc2c(c1)C(=O)N([C@@H](C)CO)C[C@H](C)[C@@H](CN(C)C(=O)Cc1ccccc1)OCCCC[C@H](C)O2,inactive
14,COc1ccc(S(=O)(=O)N(C)C[C@H]2OCCCC[C@H](C)Oc3ccc(NC(=O)Nc4ccc(F)cc4)cc3C(=O)N([C@@H](C)CO)C[C@H]2C)cc1,inactive
15,COC(=O)CCC(C)C1CCC2C3C(O)CC4CC(O)CCC4(C)C3CC(O)C12C (configuration not stated),active
16,Cc1cc(C)c2[nH]c3ccccc3c2n1,active
17,CCc1nc2ccc(C(=O)N3CCN(S(=O)(=O)CC)CC3)cn2c1N(CC)C(=O)CCC1CCCC1,inactive
18,C[C@@H]1CCCCO[C@H](CN(C)C(=O)Nc2cccc3ccccc23)[C@H](C)CN([C@@H](C)CO)C(=O)c2cc(NC(=O)C3CCCCC3)ccc2O1,inactive
19,CN(C)CCC=C1c2ccccc2CCc2ccccc21.Cl,active
20,C[C@@H]1CCCCO[C@@H](CN(C)C(=O)CCC(F)(F)F)[C@H](C)CN([C@H](C)CO)C(=O)c2cc(NS(=O)(=O)c3cccs3)ccc2O1,inactive
21,C[C@@H]1CCCCO[C@@H](CN(C)C(=O)Nc2ccc(F)cc2)[C@@H](C)CN([C@@H](C)CO)C(=O)c2cc(NC(=O)Nc3ccccc3)ccc2O1,inactive
22,C[C@]12C(=O)N(CCC(=O)O)C(=O)[C@H]1[C@@H]1C=C[C@@H]2C1,inactive
23,C[C@@H]1CN([C@@H](C)CO)C(=O)c2cc(NC(=O)Cc3ccccc3)ccc2O[C@@H]1CN(C)S(=O)(=O)c1ccccc1,inactive
24,C[C@@H]1CN([C@H](C)CO)C(=O)Cc2cc(NC(=O)Nc3cccc4ccccc34)ccc2O[C@H]1CN(C)C(=O)NC1CCCCC1,inactive
25,CC(C[N+](C)(C)C)OC(N)=O.[Cl-] (configuration not stated),inactive
26,C=C/C=C/[C@H]1C(=C)CN([C@H](Cc2ccc(-n3cc(COc4ccccc4/C=C(C)/C=C/C(=O)NO)nn3)cc2)C(=O)OC)[C@@H]1[C@H](O)Cc1ccccc1,inactive
